Values joined by “and” are separate entries in the source; they are usually repeats but may differ in a detail not shown here. Identical values can stand only once. The campaign covered roughly 16,000 compounds. About 120 (0.75%) were called active. About 4% were inconclusive and are not listed. The call rests on the fitted dose curve; in most records, active means well fitted inhibition curve with a large enough effect; inconclusive means small, poorly fitted or top-dose-only effect; inactive means no such curve, though single readings can be large or run the other way. What follows is part of a selection rich in actives, with near analogues and random picks from the rest. Some compounds were tested as several samples or in several runs, with calls that do not always agree.
Potency means the concentration at half of the fitted maximal effect.

This assay deals with Rap guanine nucleotide exchange factor 3 (Homo sapiens) (UniProt O95398). Kind of assay: Validation qHTS for antagonist of cAMP-regulated guanine nucleotide exchange factor 3 (EPAC1). Further: nearly all actives have a fitted effect of over 75% in size. Conditions: EPAC1 Rap1B-BODIPY-GDP exchange, fluorescence; series mostly up to 150 µM; activity change, negative = inhibition: at the top concentration. An excerpt: Assay Provider (PI): Xiaodong Cheng Ph.D.
Rap guanine nucleotide exchange factor 3 (Homo sapiens), sequence (O95398 whole entry, looked up): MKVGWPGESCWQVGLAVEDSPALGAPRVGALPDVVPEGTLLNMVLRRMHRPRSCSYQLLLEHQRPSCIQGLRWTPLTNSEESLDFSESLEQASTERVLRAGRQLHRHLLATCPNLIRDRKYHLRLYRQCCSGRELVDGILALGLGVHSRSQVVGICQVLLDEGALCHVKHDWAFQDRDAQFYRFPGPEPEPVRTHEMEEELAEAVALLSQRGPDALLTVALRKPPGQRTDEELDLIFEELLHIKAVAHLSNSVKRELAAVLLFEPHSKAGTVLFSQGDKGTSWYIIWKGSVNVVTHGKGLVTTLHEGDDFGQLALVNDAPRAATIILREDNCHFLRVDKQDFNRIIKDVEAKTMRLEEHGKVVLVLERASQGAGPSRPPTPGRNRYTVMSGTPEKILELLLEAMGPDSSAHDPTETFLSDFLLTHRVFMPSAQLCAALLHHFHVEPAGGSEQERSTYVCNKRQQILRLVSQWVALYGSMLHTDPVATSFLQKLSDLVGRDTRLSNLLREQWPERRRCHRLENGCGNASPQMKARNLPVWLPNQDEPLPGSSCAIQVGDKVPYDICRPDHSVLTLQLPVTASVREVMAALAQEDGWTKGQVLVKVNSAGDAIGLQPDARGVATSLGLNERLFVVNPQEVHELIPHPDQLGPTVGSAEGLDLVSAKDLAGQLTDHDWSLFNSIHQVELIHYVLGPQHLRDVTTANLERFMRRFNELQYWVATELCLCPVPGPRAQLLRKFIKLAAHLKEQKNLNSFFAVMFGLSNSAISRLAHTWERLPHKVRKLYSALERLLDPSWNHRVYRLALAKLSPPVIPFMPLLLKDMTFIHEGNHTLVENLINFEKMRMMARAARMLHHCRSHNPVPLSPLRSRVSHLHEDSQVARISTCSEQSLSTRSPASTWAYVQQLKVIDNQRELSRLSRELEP
The University of Texas Medical Branch, […], TX
In multi-cellular eukaryotic organisms, the effects of cAMP are transduced by two ubiquitously-expressed intracellular cAMP receptors, the classic protein kinase A/cAMP-dependent protein kinase (PKA/cAPK) and the more recently discovered exchange protein directly activated by cAMP/cAMP-regulated guanine nucleotide exchange factor (EPAC/cAMP-GEF). Both PKA and EPAC are ubiquitously expressed in all tissues, and an increase in intracellular cAMP levels will lead to the activation of both PKA and EPAC. Therefore, careful dissections of the individual role and relative contribution of EPAC and PKA within the overall cAMP signaling in various model systems are critical for further elucidating the mechanism of cAMP signaling. To date no EPAC-specific antagonists and agonist, as well as isoform-specific agonists have been reported, and developing EPAC-specific pharmacological probes to determine the physiological functions that EPAC play in the overall cAMP-mediated signaling remains a major challenge within the research field. Furthermore, identified regulators of EPAC may lead to new mechanism-based therapeutic strategies specifically targeting the EPAC / cAMP-signaling components as EPAC has been implicated to play important roles in major human pathological conditions such as diabetes, heart disease, and cancer.
This qHTS will be used to screen the Molecular Libraries Small Molecule Repository (MLSMR) as a concentration-titration series using the NCGC unique quantitative screening (qHTS) platform to find activators for EPAC1. In addition, this assay will also be used as a counterscreen for the EPAC2 qHTS. This fluorescent based assay is developed and validated for EPAC1 that measures exchange using EPAC effector Rap1 complex with BODIPY-GDP, a GDP analog with a tethered fluorophores. Activators are identified by monitoring the change in fluorescence signal as the exchanged free BODIPY-GDP has a reduced fluorescence compared to Rap1-bound BODIPY-GDP. Increase in signal (activation) is the desired outcome for the EPAC1 agonist while no activity in this assay is desired for the EPAC2 agonist counterscreen.
[1] de Rooij, J., Zwartkruis, F. J., Verheijen, M. H., Cool, R. H., Nijman, S. M., Wittinghofer, A., and Bos, J.L. (1998) Nature 396, 474-477.
Briefly, three uL of reagents (100 nM EPAC1, 250 nM RAP1B-BODIPY-GDP, 50 uM GDP) were dispensed into a 1536-well Greiner black solid-bottom medium binding assay plate. Controls and test compounds (23 nL) were transferred to the plate via a Kalypsys pin tool equipped with a 1536-pin array. The plates were centrifuged at 1,000 rpm for 15 seconds followed by 5 minute incubation at room temperature. The assay plates were read at 5 minute intervals for 30 minutes in the ViewLux plate reader using 480nm excitation and 540nm emission filters. The results were normalized to the […] positive control ATA and DMSO.
On the technique in general: Quantitative high-throughput screening tests each substance at several concentrations.
In the case of `Cn1c(=O)c(-c2ccccc2)nc2cnc(Nc3ccccc3)nc21`, the “activity change, negative = inhibition” value is 19.1% (inactive).

`O=C(c1csnn1)N1CCC[C@@]2(CCN(c3ncccn3)C2)C1`: the “activity change, negative = inhibition” value is 16.4% (inactive).

Turning to `O=c1c(O)c(-c2cc(O)c(O)c(O)c2)oc2cc(O)cc(O)c12`, the Potency was 35.5 µM (active) and 39.8 µM (active) and inactive.

`Cc1ccccc1C(=O)NC(C)c1nnc2n1CCN(Cc1ccc(F)cc1)CC2` (configuration not stated): the “activity change, negative = inhibition” value was 11.9% (inactive).

For `CCc1oc2ccccc2c1C(=O)c1cc(Br)c(O)c(Br)c1`, the Potency is 100 µM (active).

For the compound `CCCC(=O)c1cc(O)c(O)cc1O`, the Potency is 63.1 µM (active).

`NC1=NC2C(N=C(Br)N2[C@@H]2O[C@H]3COP(=O)(O)O[C@@H]3[C@@H]2O)C(=O)N1` (some centres not stated): the “activity change, negative = inhibition” value is -7.02% [at 201 µM] (inactive).

Turning to `CO[C@H]1C=CO[C@@]2(C)Oc3c(C)c(O)c4c(O)c(cc(O)c4c3C2=O)NC(=O)/C(C)=C\C=C/[C@H](C)[C@H](O)[C@@H](C)[C@@H](O)[C@@H](C)[C@H](OC(C)=O)[C@@H]1C`, the “activity change, negative = inhibition” value is -10.9% (inactive).

As to `O=S(=O)(NCc1ccccc1)[C@@H]1CC2C=CC1C2` (some centres not stated), the “activity change, negative = inhibition” value is 0.734% (inactive).

With `OC(c1ccc2c(c1)CN(Cc1c[nH]c3ccccc13)CCO2)c1ccccn1` (configuration not stated), the “activity change, negative = inhibition” value was 8.66% (inactive).

`O=C(Nc1ccc(C(=O)Nc2ccc(C(=O)Nc3ccc(S(=O)(=O)O)c4cc(S(=O)(=O)O)cc(S(=O)(=O)O)c34)cc2)cc1)Nc1ccc(C(=O)Nc2ccc(C(=O)Nc3ccc(S(=O)(=O)O)c4cc(S(=O)(=O)O)cc(S(=O)(=O)O)c34)cc2)cc1`: the Potency is 39.8 µM (active) and 8.91 µM (active).

With `CCCCCCCC/C=C\C/C=C\C/C=C\CCCC(=O)O`, the “activity change, negative = inhibition” value is 9.96% [at 15.3 µM] (inactive).

Consider `O=C1C=CC2=C3c4cc(O)c(O)cc4C[C@@]3(O)COC2=C1`, for which the “activity change, negative = inhibition” value was -19.9% (inactive).

For the compound `CC(O)c1nc2ccccc2[nH]1` (configuration not stated), the “activity change, negative = inhibition” value is 5.07% (inactive).

On to `CCc1oc2ccccc2c1C(=O)c1cc(I)c(O)c(I)c1`, for which the Potency was 56.2 µM (active).

Take `CC1(C)S[C@@H]2[C@H](NC(=O)C(N)c3ccccc3)C(=O)N2[C@H]1C(=O)OC1OC(=O)c2ccccc21` (some centres not stated): the “activity change, negative = inhibition” value was 8.83% [at 75.8 µM] (inactive).

For the compound `CO[C@H]1C=CO[C@@]2(C)Oc3c(C)c(O)c4c(O)c(c(C=NN5CCN(C)CC5)c(O)c4c3C2=O)NC(=O)C(C)=CC=C[C@H](C)[C@H](O)[C@@H](C)[C@@H](O)[C@@H](C)[C@H](OC(C)=O)[C@H]1C`, the “activity change, negative = inhibition” value was 11% [at 39.6 µM] (inactive).

Regarding `CC(C)(O)c1ccccc1CC[C@@H](SCC1(CC(=O)O)CC1)c1cccc(/C=C/c2ccc3ccc(Cl)cc3n2)c1`, the Potency is 79.4 µM (active).

Turning to `C=C1[C@@H](O)[C@H](CC(C)C)N(Cc2ccccc2Br)S1(=O)=O`, the Potency was 89.1 µM (active).

For the compound `N#C/C(=C\c1c[nH]c2ccccc12)C(=O)c1ccc(O)c(O)c1`, the “activity change, negative = inhibition” value was 23.5% [at 75.8 µM] (inactive).

For the compound `O=c1c(O)cc(C2Oc3cc(O)cc(O)c3CC2O)cc2c(C3Oc4cc(O)cc(O)c4CC3O)cc(O)c(O)c12` (configuration not stated), the Potency is 39.8 µM (active).

For the compound `Cc1cccc(CNC(=O)c2cnn(-c3nccc(-c4ccccc4F)n3)c2C)n1`, the “activity change, negative = inhibition” value is 18.3% (inactive).

Consider `COc1cc(=O)n2c(c1C(=O)N(C)Cc1nonc1C)CCN(Cc1ccsc1)CC2`, for which the “activity change, negative = inhibition” value was 11.6% (inactive).

In the case of `COc1c2ccccc2nc2occc12`, the “activity change, negative = inhibition” value was 7.29% (inactive).

With `Cc1noc(C)c1-c1cc(N(C)C)ncn1`, the “activity change, negative = inhibition” value was 17.9% (inactive).

In the case of `Fc1ccc(Nc2ccnc(-c3ccc4c(c3)OCO4)n2)cc1`, the “activity change, negative = inhibition” value was -16.5% (inactive).

Turning to `CC(C)c1c(C(=O)NCC(C)(C)N2CCOCC2)cnn1-c1nccc(-c2ccccc2F)n1`, the “activity change, negative = inhibition” value was 5.19% (inactive).

Turning to `CN(C)c1ccc(/C=C/c2ccnc3c(-c4ccccc4)cccc23)cc1`, the “activity change, negative = inhibition” value was 17.8% (inactive).

For `O=C(NCC1CCC2(CCN(Cc3c[nH]c4ccccc34)CC2)O1)C1CCOCC1` (configuration not stated), the “activity change, negative = inhibition” value was 2.25% (inactive).

As to `COCc1c(C(=O)NC2CCCCC2)cnn1-c1nccc(-c2cc(C)sc2C)n1`, the “activity change, negative = inhibition” value is -11.3% (inactive).

Take `COCC(=O)Nc1cc(C(=O)N2CCCC(C(N)=O)C2)cc2nc(-c3ccccc3)n(C)c12` (configuration not stated): the “activity change, negative = inhibition” value is 7.12% (inactive).

Take `CC(C)=CCCC1(C)C=Cc2c(O)c3c(c(CC=C(C)C)c2O1)OC12C(=CCCC1C(C)(C)O[C@@]2(C/C=C(\C)C(=O)O)C(=O)O)C3=O` (some centres not stated): the Potency is 89.1 µM (active).

For `CC(=O)[C@H](CC(C)C)NC(=O)[C@@H](CC(C)C)NC(=O)[C@H](CC(C)C)NC(=O)OCc1ccccc1`, the “activity change, negative = inhibition” value is -12.2% (inactive).

As to `C[N+](C)(CCCCCC[N+](C)(C)CCCN1C(=O)c2ccccc2C1=O)CCCN1C(=O)c2ccccc2C1=O`, the Potency entry is “inactive”.

Take `CC#CCC(C)[C@H](O)/C=C/[C@@H]1[C@H]2c3cccc(CCCC(=O)O)c3O[C@H]2C[C@H]1O` (some centres not stated): the Potency result was “inactive”.

As for `C[C@H](CC[C@@H]1OC1(C)C)C1CC[C@H]2[C@@H]3CC=C4C[C@@H](O)CC[C@]4(C)[C@H]3CC[C@]12C` (some centres not stated), the “activity change, negative = inhibition” value was 14.3% (inactive).

As to `COCCn1c(=O)c(-c2cc(F)cc(F)c2)nc2cnc(Oc3ccc(OC)cc3)nc21`, the “activity change, negative = inhibition” value is 7.13% (inactive).

As for `N#C/C(=C\c1ccc(O)c(O)c1)C(=O)NCCCc1ccccc1`, the Potency was 63.1 µM (active) and inactive.

Take `CCCc1c(OCCCOc2ccc(OCC(=O)O)cc2)ccc(C(C)=O)c1O`: the “activity change, negative = inhibition” value was -6.37% [at 75.8 µM] (inactive).

In the case of `O=C(Nc1ccc(C(=O)O)c(O)c1)c1ccccc1`, the “activity change, negative = inhibition” value is 4.9% (inactive).

For the compound `COC(=O)c1c(OCCN2CCCCC2)cc(=O)n2c1CCN(Cc1cccc3nccnc13)CC2`, the “activity change, negative = inhibition” value was -0.569% (inactive).

As for `CCCCCCCCCCCCN1[C@@H](CC(=O)O)c2cc(C(F)(F)F)ccc2S1(=O)=O`, the Potency was 89.1 µM (active).

The values above are taken from PubChem BioAssay AID1645882 (National Center for Advancing Translational Sciences (NCATS), 2021).
